According to PubChem BioAssay (NCI):
The panel holds about 79,000 compounds, 15% with a hit somewhere; the sample as a whole holds those more often. No stated cut-off is given here; in the data, active means growth inhibition above about 70%; inactive means the rest.

What was measured:
[1] = NCI Yeast Anticancer Drug Screen. Data for the rad50 strain (AID 155);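 further: 0% = growth of vehicle-only cultures of the same strain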; conditions: S. cerevisiae rad50 strain growth inhibition; at 50.0 µM; active compounds read high
In short: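 A DNA repair-deficient yeast mutant serves as the test organism; compound-induced growth inhibition is calculated against vehicle-treated cells.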

[2] = NCI Yeast Anticancer Drug Screen. Data for the mec2-1 strain (AID 157); conditions: S. cerevisiae mec2-1 strain, at 50.0 µM, active compounds read high
In short: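 mec2-1 yeast strain, carrying an alteration in DNA damage repair or cell cycle control, was exposed to compounds; growth inhibition was measured relative to vehicle-treated controls.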

[3] = NCI Yeast Anticancer Drug Screen. Data for the sgs1 mgt1 strain (AID 161);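 further: 0% = growth of cultures given vehicle only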; conditions: S. cerevisiae sgs1 mgt1 strain, at 50.0 µM, active compounds read high
In short: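 Yeast cells carrying a defined DNA-repair defect were exposed to test compounds. Growth inhibition was measured relative to vehicle-treated controls.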

[4] = NCI Yeast Anticancer Drug Screen. Data for the cln2 rad14 strain (AID 165);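 further: 0% = growth equal to vehicle treated cultures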; conditions: S. cerevisiae cln2 rad14 strain, at 50.0 µM, active compounds read high
In short: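 Yeast carrying cln2 and rad14 alterations (cell cycle control and DNA damage repair) were exposed to compounds. Growth inhibition was measured against vehicle-treated controls.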

[5] = NCI Yeast Anticancer Drug Screen. Data for the bub3 strain (AID 167); conditions: S. cerevisiae bub3 mutant strain, at 50.0 µM, active compounds read high
In short: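 Inhibition values come from growth of compound-treated mutant yeast normalised to vehicle-treated controls.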

[6] = NCI Yeast Anticancer Drug Screen. Data for the mlh1 rad18 strain (AID 175); conditions: S. cerevisiae mlh1 rad18 strain growth inhibition; at 50.0 µM; active compounds read high
In short: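 Growth inhibition of the yeast strain was measured after compound exposure and expressed relative to vehicle-treated controls. The strain carries defined defects in DNA damage repair.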

Measured: growth inhibition

CCCCCCC(=O)CC(SCCS)c1ccc(Cl)c(Cl)c1 (stereo unspecified)
inactive: [1] 4.65% | [2] 16.2% | [3] -4.3% | [4] 5.8% | [5] -1.4% | [6] 6.3%

CC(=O)N1Cc2c(N)ncnc2C1C (stereo unspecified)
inactive: [1] -10.9% | [2] -9.45% | [3] -18.8% | [4] -7.25% | [5] -0.25% | [6] -12.2%

CCCCCc1cc[n+](CC(=O)c2ccccc2)cc1
inactive: [1] 4.45% | [2] 0.7% | [3] -12.1% | [4] -62.7% | [5] -10.4% | [6] 12.8%

CCC(C)NCC/C(=C\[Si](C)(C)C)c1ccccc1 (stereo unspecified)
inactive: [1] 3.05% | [2] -11.8% | [3] -11.4% | [4] 11.7% | [5] -0.15% | [6] 8.5%

COC1OC(CO)C(O)C(NC(=O)[C@H](Cc2ccc(O)cc2)NC(=O)OCc2ccccc2)C1O (stereo partly specified)
inactive: [1] 8.6% | [2] -3.75% | [3] 3.2% | [4] -6.05% | [5] -0.5% | [6] 7.1%

CN(C)CC(O)CO (stereo unspecified)
inactive: [1] 38.5% | [2] -4% | [3] -6.5% | [4] -45.1% | [5] 21.7% | [6] 22%

CCOC(=O)c1nnn(Cc2ccccc2)c1N
inactive: [1] -2.1% | [2] -7.35% | [3] 3.75% | [4] 26.1% | [5] 1.7% | [6] -9.35%

CCOC(=O)C(=O)C(CCc1ccc2ccc3cccc4ccc1c2c34)C(=O)OCC (stereo unspecified)
inactive: [1] 10.2% | [2] 20.9% | [3] 6.55% | [4] -21.8% | [5] 0.35% | [6] 31.4%

O=C(NCCO)c1ccc(Cl)cc1
inactive: [1] -23.6% | [2] -26.3% | [3] -30.6% | [4] 19.1% | [5] -32.4% | [6] -44.5%

O=C(O)C(Nc1ccccc1)c1ccccc1 (stereo unspecified)
inactive: [1] 13.4% | [2] 3.75% | [3] 9.45% | [4] -21.9% | [5] 4.65% | [6] -6.95%

CCOc1ccc(N2C(C#N)c3ccccc3OC2c2ccccc2O)cc1 (stereo unspecified)
inactive: [1] 3.65% | [2] 46.1% | [3] 18.6% | [4] -5.2% | [5] 32.5% | [6] 11.6%

O=C(c1ccc(Cl)cc1)C1C(c2ccccc2)C1[N+](=O)[O-] (stereo unspecified)
inactive: [1] 11.2% | [2] -11.2% | [3] -3.2% | [4] -28.9% | [5] 16.4% | [6] 31%

COc1ccc(Cc2ccc(OC)c3ccccc23)c2ccccc12
inactive: [1] 9.65% | [2] -2.45% | [3] 4.3% | [4] -30.9% | [5] 15.2% | [6] -5.25%

CCNCc1cc(Nc2nc(NC3CCC(N(C)C)CC3)c3ccccc3n2)ccc1OC (stereo unspecified)
inactive: [1] 2.4% | [2] 7% | [3] -5.8% | [4] 28.3% | [5] 3.45% | [6] 9%

C/C1=C/C2=CC(C)C[C@@H]2C(=O)[C@]2(C)C(=O)CC(C)(C)[C@H]2CC1=O (stereo partly specified)
inactive: [1] 5.5% | [2] -8.6% | [3] 22.4% | [4] 5% | [5] -13.6% | [6] -87.3%

CCC(CO)N1CNC(=S)NC1 (stereo unspecified)
inactive: [1] -4.8% | [2] -14.1% | [3] 4.85% | [4] 0.8% | [5] 4.7% | [6] 0.3%

Cc1c(Cl)c(C)c(Cc2c(C)c(Cl)c(C)c(Cl)c2O)c(O)c1Cl
inactive: [1] -4.7% | [2] -40.4% | [3] -20.6% | [4] -11.7% | [5] -5.2% | [6] -5.9%

CC(=O)c1cc(CC2Cc3cc4c(cc3C2=O)CCC4)cc2c1CCC2 (stereo unspecified)
inactive: [1] -37.5% | [2] -36.1% | [3] -14.2% | [4] 9% | [5] -6.45% | [6] -4.85%

O=C1NC2(CCCC2)C(=O)N2CCCC12 (stereo unspecified)
inactive: [1] -8.65% | [2] -17.6% | [3] 17.7% | [4] -5.75% | [5] 0.3% | [6] 27.2%

O=c1[nH]cnc2sc3c(c12)CCC3
inactive: [1] 30.6% | [2] 6.9% | [3] 14.2% | [4] 13.4% | [5] 3.1% | [6] 1.55%

NC(=O)N1CCCC1
inactive: [1] -1.65% | [2] 13.1% | [3] -3.7% | [4] 7.7% | [5] 9.45% | [6] 2.15%
